Results published in PubChem BioAssay (NCATS).
Records with an inconclusive call do not appear. Activity calls are given as the source filed them. Unless noted, the call rests on the fitted dose curve.

Columns and labels:
[1] = qHTS for Inhibitors of the Functional Ribonucleoprotein Complex (vRNP) of Lassa (LASV) Arenavirus: LASV Primary Screen - GLuc reporter signal (AID 1347082; calls by dose curve; tested in HEK293 reporter line; further: nearly all actives have a fitted effect of over 60% in size)
[2] = qHTS for Inhibitors of the Functional Ribonucleoprotein Complex (vRNP) of Lassa (LASV) Arenavirus: Viability assay - alamar blue signal for LASV Primary Screen (AID 1347083; calls by dose curve; tested in HEK293 reporter line; further: nearly all actives have a fitted effect of over 80% in size)
[3] = qHTS for Inhibitors of the Functional Ribonucleoprotein Complex (vRNP) of Lymphocytic Choriomeningitis Arenaviruses (LCMV): Viability assay - alamar blue signal for LCMV Primary Screen (AID 1347085; calls by dose curve; tested in HEK293 reporter line; further: nearly all actives have a fitted effect of over 80% in size)
[4] = target: Nucleoprotein (Lymphocytic choriomeningitis virus (strain Armstrong)) (UniProt P09992); assay: qHTS for Inhibitors of the Functional Ribonucleoprotein Complex (vRNP) of Lymphocytic Choriomeningitis Arenaviruses (LCMV): LCMV Primary Screen - GLuc reporter signal (AID 1347086); further: nearly all actives have a fitted effect of over 70% in size
Nucleoprotein (Lymphocytic choriomeningitis virus (strain Armstrong)), sequence (P09992 whole entry, looked up): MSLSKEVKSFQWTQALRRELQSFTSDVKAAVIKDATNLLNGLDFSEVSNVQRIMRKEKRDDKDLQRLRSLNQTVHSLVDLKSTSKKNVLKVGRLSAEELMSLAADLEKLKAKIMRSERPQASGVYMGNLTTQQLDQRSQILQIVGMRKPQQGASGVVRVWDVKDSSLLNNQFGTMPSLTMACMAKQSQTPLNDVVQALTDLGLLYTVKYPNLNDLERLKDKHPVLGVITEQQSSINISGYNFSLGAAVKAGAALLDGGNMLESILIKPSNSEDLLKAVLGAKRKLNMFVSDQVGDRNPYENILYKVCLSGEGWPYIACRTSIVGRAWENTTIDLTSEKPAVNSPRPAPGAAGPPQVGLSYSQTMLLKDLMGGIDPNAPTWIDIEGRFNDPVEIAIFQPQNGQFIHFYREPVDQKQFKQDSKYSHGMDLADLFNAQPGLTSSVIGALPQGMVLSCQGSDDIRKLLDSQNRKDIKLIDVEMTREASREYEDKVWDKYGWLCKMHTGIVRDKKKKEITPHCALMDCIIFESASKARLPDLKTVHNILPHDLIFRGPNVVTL
Further: series mostly up to about 57 µM.
On the % scale 0 is the no-effect control and ±100 the full control effect.

C[C@]12CC[C@H]3[C@@H](CCC4=CC(=O)CC[C@@]43C)[C@@H]1CC[C@@H]2C(=O)CO
inactive: Potency [1] | Potency [2] | Potency [3] | Potency [4]

Nc1nc2ncc(CNc3ccc(C(=O)N[C@@H](CCC(=O)O)C(=O)O)cc3)nc2c(=O)[nH]1
inactive: Potency [1] | Potency [2] | Potency [3] | Potency [4]

CC(=O)OCC(=O)[C@@]1(O)CCC2C3CCC4=CC(=O)CC[C@]4(C)C3[C@@H](O)C[C@@]21C (some centres undefined)
inactive: Potency [1] | Potency [2] | Potency [3] | Potency [4]

OC(CCCN1CCCCC1)(c1ccccc1)c1ccccc1
inactive: Potency [1] | Potency [2] | Potency [3] | Potency [4]

COc1cccc(CCc2ccccc2OCC(CN(C)C)OC(=O)CCC(=O)O)c1 (centres undefined)
inactive: Potency [1] | Potency [2] | Potency [3] | Potency [4]

CCCCCCc1ccc(O)cc1O
inactive: Potency [1] | Potency [2] | Potency [3] | Potency [4]

c1ccc2[nH]c(-c3cscn3)nc2c1
inactive: Potency [1] | Potency [2] | Potency [3] | Potency [4]

COCCc1ccc(OCC(O)CNC(C)C)cc1 (centres undefined)
inactive: Potency [1] | Potency [2] | Potency [3] | Potency [4]

CCOC(=O)[C@H](CCc1ccccc1)N[C@@H](C)C(=O)N1C(=O)N(C)C[C@H]1C(=O)O
inactive: Potency [1] | Potency [2] | Potency [3] | Potency [4]

N[C@@H](CSSC[C@H](N)C(=O)O)C(=O)O
inactive: activity change, negative = inhibition [1] -0.506% [at 0.757 µM] | activity change, negative = reduced viability [2] 9.51% [at 0.757 µM] | activity change, negative = lower viability [3] 6.72% [at 0.757 µM] | activity change, negative = inhibition [4] 13.5% [at 0.757 µM]

CCN(CC)CCOCCOC(=O)C1(c2ccccc2)CCCC1
inactive: Potency [1] | Potency [2] | Potency [3] | Potency [4]

O=c1cc(CO)occ1O
inactive: Potency [1] | Potency [2] | Potency [3] | Potency [4]

N=C(N)c1ccc2cc(OC(=O)c3ccc(N=C(N)N)cc3)ccc2c1
inactive: Potency [1] | Potency [2] | Potency [3] | Potency [4]

O=C1c2ccccc2S(=O)(=O)N1CCCCN1CCN(c2ncccn2)CC1
inactive: Potency [1] | Potency [2] | Potency [3] | Potency [4]

C[C@@H]1C[C@H]2[C@@H]3CCC4=CC(=O)C=C[C@]4(C)[C@@]3(F)[C@@H](O)C[C@]2(C)[C@@]1(O)C(=O)COC(=O)c1ccncc1
inactive: Potency [1] | Potency [2] | Potency [3] | Potency [4]

Cc1ccc(/C=N/n2c(-c3ccccc3)csc2=S)cc1
inactive: Potency [1] | Potency [2] | Potency [3] | Potency [4]

CN(C)C(=O)CNC(=O)Cc1ccccc1
inactive: Potency [1] | Potency [2] | Potency [3] | Potency [4]

CCN(CC)CC1CCCCN1CC(=O)N1c2ccccc2C(=O)Nc2cccnc21 (centres undefined)
inactive: Potency [1] | Potency [2] | Potency [3] | Potency [4]

CC1(C)[C@H](C(=O)O)N2C(=O)C[C@H]2S1(=O)=O
inactive: Potency [1] | Potency [2] | Potency [3] | Potency [4]

CC(=O)Nc1ccn(C2COC(COC(=O)c3ccccc3)O2)c(=O)n1 (centres undefined)
inactive: Potency [1] | Potency [2] | Potency [3] | Potency [4]

O=C(CCCN1CCC(O)(c2cccc(C(F)(F)F)c2)CC1)c1ccc(F)cc1
inactive: Potency [1] | Potency [2] | Potency [3] | Potency [4]

CN(C)CCOC1=Cc2ccccc2Sc2ccc(Cl)cc21
inactive: Potency [1] | Potency [2] | Potency [3] | Potency [4]

Oc1ccc(Cl)cc1Sc1cc(Cl)ccc1O
inactive: Potency [1] | Potency [2] | Potency [3] | Potency [4]

O=C(O)c1cccnc1Nc1cccc(C(F)(F)F)c1
inactive: Potency [1] | Potency [2] | Potency [3] | Potency [4]

O=C(O)CCNC(=O)c1ccccc1
inactive: Potency [1] | Potency [2] | Potency [3] | Potency [4]

CCC(=O)Nc1ccc(O)cc1
inactive: Potency [1] | Potency [2] | Potency [3] | Potency [4]

CCCCN1CCCC[C@H]1C(=O)Nc1c(C)cccc1C
inactive: Potency [1] | Potency [2] | Potency [3] | Potency [4]

C1CCN2C[C@@H]3C[C@@H](CN4CCCC[C@@H]34)[C@H]2C1
inactive: Potency [1] | Potency [2] | Potency [3] | Potency [4]

CCCCOc1ccc(C(=O)CCN2CCCCC2)cc1
inactive: Potency [1] | Potency [2] | Potency [3] | Potency [4]

C#CCN(C)Cc1ccccc1
inactive: Potency [1] | Potency [2] | Potency [3] | Potency [4]

CCN(CC)C(=O)N1CCN(C)CC1
inactive: Potency [1] | Potency [2] | Potency [3] | Potency [4]

Cc1c(N(C)C)c(=O)n(-c2ccccc2)n1C
inactive: Potency [1] | Potency [2] | Potency [3] | Potency [4]

CCC(=O)Oc1ccc2c(c1)CC[C@@H]1[C@@H]2CC[C@@]2(C)[C@H]1C[C@@H](OC(=O)CC)[C@@H]2OC(=O)CC
inactive: Potency [1] | Potency [2] | Potency [3] | Potency [4]

NCCc1cnc[nH]1
inactive: Potency [1] | Potency [2] | Potency [3] | Potency [4]

C[C@H](N)[C@H](O)c1cccc(O)c1
inactive: Potency [1] | Potency [2] | Potency [3] | Potency [4]

CCOC(=O)n1ccn(C)c1=S
inactive: Potency [1] | Potency [2] | Potency [3] | Potency [4]

CC(C(=O)O)c1ccc(CC2CCCC2=O)cc1 (centres undefined)
inactive: Potency [1] | Potency [2] | Potency [3] | Potency [4]

Cc1cccc(C)c1NC(=O)CN1CCCC1
inactive: Potency [1] | Potency [2] | Potency [3] | Potency [4]

CCOC(=O)NNc1nncc2ccccc12
inactive: Potency [1] | Potency [2] | Potency [3] | Potency [4]

CCCCCC1Nc2cc(C(F)(F)F)c(S(N)(=O)=O)cc2S(=O)(=O)N1 (centres undefined)
inactive: Potency [1] | Potency [2] | Potency [3] | Potency [4]

CO[C@]1(NC(=O)CSC(F)F)C(=O)N2C(C(=O)O)=C(CSc3nnnn3CCO)CO[C@H]21
inactive: Potency [1] | Potency [2] | Potency [3] | Potency [4]

CC(=O)OCC(=O)[C@@]12N=C(C)O[C@@H]1C[C@H]1[C@@H]3CCC4=CC(=O)C=C[C@]4(C)[C@H]3[C@@H](O)C[C@@]12C
inactive: Potency [1] | Potency [2] | Potency [3] | Potency [4]

C[N+]1(CC2COC(c3ccccc3)(C3CCCCC3)O2)CCCCC1 (centres undefined)
inactive: Potency [1] | Potency [2] | Potency [3] | Potency [4]

CCc1cc2cc(OC)c(OC)cc2c(Cc2ccccc2)n1
inactive: Potency [1] | Potency [2] | Potency [3] | Potency [4]

Oc1ccc(O)cc1
inactive: Potency [1] | Potency [2] | Potency [3] | Potency [4]

Cc1c(C)n(Cc2ccccc2)c2ccc(C(=O)OCCN(C)C)cc12
inactive: Potency [1] | Potency [2] | Potency [3] | Potency [4]

CC(N)C(=O)OC(C)(C)Cc1ccc(Cl)cc1 (centres undefined)
inactive: Potency [1] | Potency [2] | Potency [3] | Potency [4]

N=C(N)c1ccc(OCCCOc2ccc(C(=N)N)cc2)cc1
inactive: Potency [1] | Potency [2] | Potency [3] | Potency [4]

OCc1cc(C(O)CNCCCCCCOCCCCc2ccccc2)ccc1O (centres undefined)
inactive: Potency [1] | Potency [2] | Potency [3] | Potency [4]

CNC(=O)c1cnn(-c2nc(N)c3ncn([C@@H]4O[C@H](CO)[C@@H](O)[C@H]4O)c3n2)c1
inactive: Potency [1] | Potency [2] | Potency [3] | Potency [4]

CCOC(=O)c1ccc(NC(=O)CN2CCCCC2)cc1
inactive: Potency [1] | Potency [2] | Potency [3] | Potency [4]

Nc1c2c(nc3ccccc13)CCCC2O (centres undefined)
inactive: Potency [1] | Potency [2] | Potency [3] | Potency [4]

C#CCN(C)CCCOc1ccc(Cl)cc1Cl
inactive: Potency [1] | Potency [2] | Potency [3] | Potency [4]

Cc1cccc(C)c1NC(=O)C(C)N (centres undefined)
inactive: Potency [1] | Potency [2] | Potency [3] | Potency [4]

C=CCc1cc(OC)c(O)c(C(=O)NCCO)c1
inactive: Potency [1] | Potency [2] | Potency [3] | Potency [4]

COc1ccc2c(c1OC)C(=O)O[C@@H]2[C@H]1c2c(cc3c(c2OC)OCO3)CCN1C
inactive: Potency [1] | Potency [2] | Potency [3] | Potency [4]

Cc1[nH]c(C)c(Cl)c(=O)c1Cl
inactive: Potency [1] | Potency [2] | Potency [3] | Potency [4]

COc1ccc(CN(CCN(C)C)c2ncccn2)cc1
inactive: Potency [1] | Potency [2] | Potency [3] | Potency [4]

CC(=O)NC(Cc1ccccc1)C(=O)O (centres undefined)
inactive: Potency [1] | Potency [2] | Potency [3] | Potency [4]

O=C(O)C1CCC1
inactive: Potency [1] | Potency [2] | Potency [3] | Potency [4]

CC(C(O)c1ccc(O)cc1)N1CCC(Cc2ccccc2)CC1 (centres undefined)
inactive: Potency [1] | Potency [2] | Potency [3] | Potency [4]

CC1(C)S[C@@H]2[C@H](N=CN3CCCCCC3)C(=O)N2[C@H]1C(=O)O
inactive: Potency [1] | Potency [2] | Potency [3] | Potency [4]

CC1=CC(=O)c2ccccc2C1=O
inactive: Potency [1] | Potency [2] | Potency [3] | Potency [4]

CCCCCCCCNC(C)C(O)c1ccc(SC(C)C)cc1 (centres undefined)
inactive: Potency [1] | Potency [2] | Potency [3] | Potency [4]

O=C1CC2(CCCC2)CC(=O)N1CCNCC1COc2ccccc2O1 (centres undefined)
inactive: Potency [1] | Potency [2] | Potency [3] | Potency [4]

CCOC(=O)c1ccc(OC(=O)CCCCCN=C(N)N)cc1
inactive: Potency [1] | Potency [2] | Potency [3] | Potency [4]

COc1nc(C)nc(Cl)c1NC1=NCCN1
inactive: Potency [1] | Potency [2] | Potency [3] | Potency [4]

Cc1c(N)c(=O)n(-c2ccccc2)n1C
inactive: Potency [1] | Potency [2] | Potency [3] | Potency [4]

C[C@]12CC[C@@H]3c4ccc(O)cc4CC[C@H]3[C@@H]1CC[C@@H]2OC(=O)CCC1CCCC1
inactive: Potency [1] | Potency [2] | Potency [3] | Potency [4]

OC(CCN1CCCCC1)(c1ccccc1)C1CC2C=CC1C2 (centres undefined)
inactive: Potency [1] | Potency [2] | Potency [3] | Potency [4]

c1ccc([C@H]2CN3CCSC3=N2)cc1
inactive: Potency [1] | Potency [2] | Potency [3] | Potency [4]
